# Test results taken from paper PMC11006913.
# Tests used:
# Assay in all cases: PBM; 200 nM protein, PBS
# Details in all cases: dsDNA, one strand shown
# CRX [1] = biological target: CRX (Homo sapiens, UniProt O43186 26-111)
# HOXB6 [2] = biological target: HOXB6 (Homo sapiens, UniProt P17509 132-218, K202E)
# CRX [3] = biological target: CRX (Homo sapiens, UniProt O43186 26-111, E42D)
# CRX [4] = biological target: CRX (Homo sapiens, UniProt O43186 26-111, R41L)
# HOXB6 [5] = biological target: HOXB6 (Homo sapiens, UniProt P17509 132-218)
# HOXB6 (Homo sapiens, UniProt P17509 132-218), sequence (P17509 132-218): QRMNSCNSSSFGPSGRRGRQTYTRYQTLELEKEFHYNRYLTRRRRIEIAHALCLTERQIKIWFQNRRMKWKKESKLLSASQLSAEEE
# HOXC10 [6] = biological target: HOXC10 (Homo sapiens, UniProt Q9NYD6 254-340)
# HOXC10 (Homo sapiens, UniProt Q9NYD6 254-340), sequence (Q9NYD6 254-340): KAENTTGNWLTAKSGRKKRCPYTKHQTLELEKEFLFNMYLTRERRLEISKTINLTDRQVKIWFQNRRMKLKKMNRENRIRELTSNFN
# HOXC10 [7] = biological target: HOXC10 (Homo sapiens, UniProt Q9NYD6 254-340, K271E)
# HOXC10 (Homo sapiens, UniProt Q9NYD6 254-340, K271E), sequence (Q9NYD6 254-340 K271E): as the sequence (Q9NYD6 254-340) above, with K18E counted along it
# PRRX1 [8] = biological target: PRRX1 (Homo sapiens, UniProt P54821 80-166, F113S)
# PRRX1 (Homo sapiens, UniProt P54821 80-166, F113S), sequence (P54821 80-166 F113S): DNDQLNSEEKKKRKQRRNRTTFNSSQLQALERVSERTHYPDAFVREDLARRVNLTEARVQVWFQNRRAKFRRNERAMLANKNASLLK
# PRRX1 [9] = biological target: PRRX1 (Homo sapiens, UniProt P54821 80-166)
# PRRX1 (Homo sapiens, UniProt P54821 80-166), sequence (P54821 80-166): as the sequence (P54821 80-166 F113S) above, with S34F counted along it
# ALX4 [10] = biological target: ALX4 (Homo sapiens, UniProt Q9H161 200-286)
# ALX4 (Homo sapiens, UniProt Q9H161 200-286), sequence (Q9H161 200-286): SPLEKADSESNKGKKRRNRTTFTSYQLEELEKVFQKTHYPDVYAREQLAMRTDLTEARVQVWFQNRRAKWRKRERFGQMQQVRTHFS
# ALX4 [11] = biological target: ALX4 (Homo sapiens, UniProt Q9H161 200-286, Q225E)
# ALX4 (Homo sapiens, UniProt Q9H161 200-286, Q225E), sequence (Q9H161 200-286 Q225E): as the sequence (Q9H161 200-286) above, with Q26E counted along it
# PROP1 [12] = biological target: PROP1 (Homo sapiens, UniProt O75360 56-141)
# PROP1 (Homo sapiens, UniProt O75360 56-141), sequence (O75360 56-141): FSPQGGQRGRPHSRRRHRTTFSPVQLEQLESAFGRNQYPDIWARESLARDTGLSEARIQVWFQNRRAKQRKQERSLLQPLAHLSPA
# PROP1 [13] = biological target: PROP1 (Homo sapiens, UniProt O75360 56-141, R99H)
# PROP1 (Homo sapiens, UniProt O75360 56-141, R99H), sequence (O75360 56-141 R99H): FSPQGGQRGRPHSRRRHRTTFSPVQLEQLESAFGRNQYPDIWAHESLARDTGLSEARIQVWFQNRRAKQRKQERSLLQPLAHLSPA
# PROP1 [14] = biological target: PROP1 (Homo sapiens, UniProt O75360 56-141, F88S)
# PROP1 (Homo sapiens, UniProt O75360 56-141, F88S), sequence (O75360 56-141 F88S): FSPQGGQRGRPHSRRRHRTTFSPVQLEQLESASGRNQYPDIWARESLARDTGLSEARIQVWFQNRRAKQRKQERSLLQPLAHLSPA
# MSX2 [15] = biological target: MSX2 (Homo sapiens, UniProt P35548 130-214, R199I)
# MSX2 (Homo sapiens, UniProt P35548 130-214, R199I), sequence (P35548 130-214 R199I): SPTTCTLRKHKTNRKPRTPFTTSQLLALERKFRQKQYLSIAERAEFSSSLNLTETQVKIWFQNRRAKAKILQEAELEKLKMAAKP
# MSX2 [16] = biological target: MSX2 (Homo sapiens, UniProt P35548 130-214)
# MSX2 (Homo sapiens, UniProt P35548 130-214), sequence (P35548 130-214): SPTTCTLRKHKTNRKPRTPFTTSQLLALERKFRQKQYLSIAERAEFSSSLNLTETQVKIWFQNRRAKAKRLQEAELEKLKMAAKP
# VAX1 [17] = biological target: VAX1 (Homo sapiens, UniProt Q5SQQ9 86-172)
# VAX1 (Homo sapiens, UniProt Q5SQQ9 86-172), sequence (Q5SQQ9 86-172): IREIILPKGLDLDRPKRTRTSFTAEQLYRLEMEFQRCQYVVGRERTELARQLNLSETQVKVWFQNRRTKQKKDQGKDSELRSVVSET
# MSX2 [18] = biological target: MSX2 (Homo sapiens, UniProt P35548 130-214, F161Y)
# MSX2 (Homo sapiens, UniProt P35548 130-214, F161Y), sequence (P35548 130-214 F161Y): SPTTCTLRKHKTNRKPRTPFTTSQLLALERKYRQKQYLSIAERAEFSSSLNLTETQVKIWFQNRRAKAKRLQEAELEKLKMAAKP
# VAX1 [19] = biological target: VAX1 (Homo sapiens, UniProt Q5SQQ9 86-172, T142I)
# VAX1 (Homo sapiens, UniProt Q5SQQ9 86-172, T142I), sequence (Q5SQQ9 86-172 T142I): as the sequence (Q5SQQ9 86-172) above, with T57I counted along it
# VAX1 [20] = biological target: VAX1 (Homo sapiens, UniProt Q5SQQ9 86-172, K157R)
# VAX1 (Homo sapiens, UniProt Q5SQQ9 86-172, K157R), sequence (Q5SQQ9 86-172 K157R): as the sequence (Q5SQQ9 86-172) above, with K72R counted along it
# HOXA2 [21] = biological target: HOXA2 (Homo sapiens, UniProt O43364 129-215, R185T)
# HOXA2 (Homo sapiens, UniProt O43364 129-215, R185T), sequence (O43364 129-215 R185T): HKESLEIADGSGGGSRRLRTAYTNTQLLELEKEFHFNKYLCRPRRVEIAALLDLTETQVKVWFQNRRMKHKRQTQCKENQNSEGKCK
# ALX1 [22] = biological target: ALX1 (Homo sapiens, UniProt Q15699 118-204, L144V)
# ALX1 (Homo sapiens, UniProt Q15699 118-204, L144V), sequence (Q15699 118-204 L144V): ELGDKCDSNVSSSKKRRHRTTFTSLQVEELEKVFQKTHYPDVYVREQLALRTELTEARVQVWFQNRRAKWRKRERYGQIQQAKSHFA
# HOXA2 [23] = biological target: HOXA2 (Homo sapiens, UniProt O43364 129-215, R185K)
# HOXA2 (Homo sapiens, UniProt O43364 129-215, R185K), sequence (O43364 129-215 R185K): as the sequence (O43364 129-215 R185T) above, with T57K counted along it
# ALX1 [24] = biological target: ALX1 (Homo sapiens, UniProt Q15699 118-204, L144R)
# ALX1 (Homo sapiens, UniProt Q15699 118-204, L144R), sequence (Q15699 118-204 L144R): as the sequence (Q15699 118-204 L144V) above, with V27R counted along it
# HOXA2 [25] = biological target: HOXA2 (Homo sapiens, UniProt O43364 129-215, Y150S)
# HOXA2 (Homo sapiens, UniProt O43364 129-215, Y150S), sequence (O43364 129-215 Y150S): as the sequence (O43364 129-215 R185T) above, with Y22S, T57R counted along it
# ALX1 [26] = biological target: ALX1 (Homo sapiens, UniProt Q15699 118-204)
# ALX1 (Homo sapiens, UniProt Q15699 118-204), sequence (Q15699 118-204): as the sequence (Q15699 118-204 L144V) above, with V27L counted along it
# HOXA2 [27] = biological target: HOXA2 (Homo sapiens, UniProt O43364 129-215)
# HOXA2 (Homo sapiens, UniProt O43364 129-215), sequence (O43364 129-215): as the sequence (O43364 129-215 R185T) above, with T57R counted along it
# PITX2 = PITX2 (Homo sapiens, UniProt Q99697 72-157)
# CRX (Homo sapiens, UniProt O43186 26-111, E42D), sequence (O43186 26-111 E42D): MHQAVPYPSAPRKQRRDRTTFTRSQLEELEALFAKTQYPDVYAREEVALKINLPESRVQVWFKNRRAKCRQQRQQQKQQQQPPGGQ
# CRX (Homo sapiens, UniProt O43186 26-111), sequence (O43186 26-111): as the sequence (O43186 26-111 E42D) above, with D17E counted along it
# CRX (Homo sapiens, UniProt O43186 26-111, R41L), sequence (O43186 26-111 R41L): as the sequence (O43186 26-111 E42D) above, with R16L, D17E counted along it
# HOXB6 (Homo sapiens, UniProt P17509 132-218, K202E), sequence (P17509 132-218 K202E): as the sequence (P17509 132-218) above, with K71E counted along it
sequence,measurement,setting,value
CAGGGCGG,binding signal,CRX [1],"8.46 upbm affinity estimate (log intensity, higher = more binding, comparable within an allelic series)"
same,binding signal,HOXB6 [2],"8.95 upbm affinity estimate (log intensity, higher = more binding, comparable within an allelic series)"
same,binding signal,CRX [3],"8.33 upbm affinity estimate (log intensity, higher = more binding, comparable within an allelic series)"
same,binding signal,CRX [4],"8.31 upbm affinity estimate (log intensity, higher = more binding, comparable within an allelic series)"
same,binding signal,HOXB6 [5],"8.83 upbm affinity estimate (log intensity, higher = more binding, comparable within an allelic series)"
CATCATAA,binding signal,CRX [1],"10.1 upbm affinity estimate (log intensity, higher = more binding, comparable within an allelic series)"
same,binding signal,HOXC10 [6],"11.7 upbm affinity estimate (log intensity, higher = more binding, comparable within an allelic series)"
same,binding signal,CRX [3],"10 upbm affinity estimate (log intensity, higher = more binding, comparable within an allelic series)"
same,binding signal,HOXC10 [7],"11.3 upbm affinity estimate (log intensity, higher = more binding, comparable within an allelic series)"
same,binding signal,CRX [4],"9.57 upbm affinity estimate (log intensity, higher = more binding, comparable within an allelic series)"
ACTGCGTG,binding signal,CRX [1],"8.27 upbm affinity estimate (log intensity, higher = more binding, comparable within an allelic series)"
same,binding signal,PRRX1 [8],"9.32 upbm affinity estimate (log intensity, higher = more binding, comparable within an allelic series)"
same,binding signal,CRX [3],"8.35 upbm affinity estimate (log intensity, higher = more binding, comparable within an allelic series)"
same,binding signal,CRX [4],"8.29 upbm affinity estimate (log intensity, higher = more binding, comparable within an allelic series)"
same,binding signal,PRRX1 [9],"9.57 upbm affinity estimate (log intensity, higher = more binding, comparable within an allelic series)"
GAGGGCCC,binding signal,CRX [1],"8.25 upbm affinity estimate (log intensity, higher = more binding, comparable within an allelic series)"
same,binding signal,ALX4 [10],"7.97 upbm affinity estimate (log intensity, higher = more binding, comparable within an allelic series)"
same,binding signal,ALX4 [11],"7.92 upbm affinity estimate (log intensity, higher = more binding, comparable within an allelic series)"
same,binding signal,CRX [3],"8.06 upbm affinity estimate (log intensity, higher = more binding, comparable within an allelic series)"
same,binding signal,PROP1 [12],"6.79 upbm affinity estimate (log intensity, higher = more binding, comparable within an allelic series)"
same,binding signal,PROP1 [13],"6.72 upbm affinity estimate (log intensity, higher = more binding, comparable within an allelic series)"
same,binding signal,PROP1 [14],"6.48 upbm affinity estimate (log intensity, higher = more binding, comparable within an allelic series)"
same,binding signal,CRX [4],"8.14 upbm affinity estimate (log intensity, higher = more binding, comparable within an allelic series)"
GTGCCACA,binding signal,CRX [1],"8.41 upbm affinity estimate (log intensity, higher = more binding, comparable within an allelic series)"
same,binding signal,CRX [3],"8.34 upbm affinity estimate (log intensity, higher = more binding, comparable within an allelic series)"
same,binding signal,MSX2 [15],"9.58 upbm affinity estimate (log intensity, higher = more binding, comparable within an allelic series)"
same,binding signal,MSX2 [16],"9.65 upbm affinity estimate (log intensity, higher = more binding, comparable within an allelic series)"
same,binding signal,PROP1 [12],"6.66 upbm affinity estimate (log intensity, higher = more binding, comparable within an allelic series)"
same,binding signal,PROP1 [13],"6.7 upbm affinity estimate (log intensity, higher = more binding, comparable within an allelic series)"
same,binding signal,VAX1 [17],"7.16 upbm affinity estimate (log intensity, higher = more binding, comparable within an allelic series)"
same,binding signal,PROP1 [14],"6.8 upbm affinity estimate (log intensity, higher = more binding, comparable within an allelic series)"
same,binding signal,MSX2 [18],"9.56 upbm affinity estimate (log intensity, higher = more binding, comparable within an allelic series)"
same,binding signal,VAX1 [19],"7.19 upbm affinity estimate (log intensity, higher = more binding, comparable within an allelic series)"
same,binding signal,CRX [4],"8.33 upbm affinity estimate (log intensity, higher = more binding, comparable within an allelic series)"
same,binding signal,VAX1 [20],"7.08 upbm affinity estimate (log intensity, higher = more binding, comparable within an allelic series)"
ACCGGGCG,binding signal,CRX [1],"7.62 upbm affinity estimate (log intensity, higher = more binding, comparable within an allelic series)"
same,binding signal,ALX4 [10],"7.78 upbm affinity estimate (log intensity, higher = more binding, comparable within an allelic series)"
same,binding signal,ALX4 [11],"7.99 upbm affinity estimate (log intensity, higher = more binding, comparable within an allelic series)"
same,binding signal,HOXA2 [21],"6.76 upbm affinity estimate (log intensity, higher = more binding, comparable within an allelic series)"
same,binding signal,CRX [3],"7.73 upbm affinity estimate (log intensity, higher = more binding, comparable within an allelic series)"
same,binding signal,ALX1 [22],"6.09 upbm affinity estimate (log intensity, higher = more binding, comparable within an allelic series)"
same,binding signal,HOXA2 [23],"10.3 upbm affinity estimate (log intensity, higher = more binding, comparable within an allelic series)"
same,binding signal,ALX1 [24],"6.25 upbm affinity estimate (log intensity, higher = more binding, comparable within an allelic series)"
same,binding signal,HOXA2 [25],"10.3 upbm affinity estimate (log intensity, higher = more binding, comparable within an allelic series)"
same,binding signal,CRX [4],"7.79 upbm affinity estimate (log intensity, higher = more binding, comparable within an allelic series)"
same,binding signal,ALX1 [26],"6.19 upbm affinity estimate (log intensity, higher = more binding, comparable within an allelic series)"
same,binding signal,HOXA2 [27],"7.26 upbm affinity estimate (log intensity, higher = more binding, comparable within an allelic series)"
ACTATCCG,binding signal,CRX [1],"9.31 upbm affinity estimate (log intensity, higher = more binding, comparable within an allelic series)"
same,binding signal,CRX [3],"9.26 upbm affinity estimate (log intensity, higher = more binding, comparable within an allelic series)"
CCTAATAG,binding signal,CRX [1],"9.68 upbm affinity estimate (log intensity, higher = more binding, comparable within an allelic series)"
same,binding signal,CRX [3],"9.47 upbm affinity estimate (log intensity, higher = more binding, comparable within an allelic series)"
CGGCGTCC,binding signal,CRX [1],"7.94 upbm affinity estimate (log intensity, higher = more binding, comparable within an allelic series)"
same,binding signal,HOXC10 [6],"10 upbm affinity estimate (log intensity, higher = more binding, comparable within an allelic series)"
same,binding signal,CRX [3],"8 upbm affinity estimate (log intensity, higher = more binding, comparable within an allelic series)"
same,binding signal,HOXC10 [7],"10.1 upbm affinity estimate (log intensity, higher = more binding, comparable within an allelic series)"
same,binding signal,CRX [4],"8.06 upbm affinity estimate (log intensity, higher = more binding, comparable within an allelic series)"
GGACCGCC,binding signal,CRX [1],"8.02 upbm affinity estimate (log intensity, higher = more binding, comparable within an allelic series)"
same,binding signal,PRRX1 [8],"9.27 upbm affinity estimate (log intensity, higher = more binding, comparable within an allelic series)"
same,binding signal,HOXB6 [2],"8.98 upbm affinity estimate (log intensity, higher = more binding, comparable within an allelic series)"
same,binding signal,HOXA2 [21],"7.28 upbm affinity estimate (log intensity, higher = more binding, comparable within an allelic series)"
same,binding signal,CRX [3],"8.13 upbm affinity estimate (log intensity, higher = more binding, comparable within an allelic series)"
same,binding signal,PITX2,"7.63 upbm affinity estimate (log intensity, higher = more binding, comparable within an allelic series)"
same,binding signal,HOXA2 [23],"10.2 upbm affinity estimate (log intensity, higher = more binding, comparable within an allelic series)"
same,binding signal,HOXA2 [25],"10.4 upbm affinity estimate (log intensity, higher = more binding, comparable within an allelic series)"
same,binding signal,CRX [4],"8.16 upbm affinity estimate (log intensity, higher = more binding, comparable within an allelic series)"
same,binding signal,PRRX1 [9],"9.42 upbm affinity estimate (log intensity, higher = more binding, comparable within an allelic series)"
same,binding signal,HOXA2 [27],"7.23 upbm affinity estimate (log intensity, higher = more binding, comparable within an allelic series)"
same,binding signal,HOXB6 [5],"9.08 upbm affinity estimate (log intensity, higher = more binding, comparable within an allelic series)"
